Source: PubChem BioAssay (NCATS)
Inconclusive results are not listed. The source made the active and inactive calls. Unless noted, the call rests on the fitted dose curve; in most records, active means well fitted curve in the direction sought with a large enough effect; inconclusive means small, poorly fitted or top-dose-only effect, or another doubt; inactive means no such curve, though single readings can be large; an effect the other way counts as inactive or inconclusive.

Legend:
[1] = molecular target: ATP-dependent DNA helicase Q1 (Homo sapiens) (UniProt P46063); assay: qHTS Validation Assay for Inhibitors of RecQ-Like Dna Helicase 1 (RECQ1) (AID 2353)
How it was run: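 RECQ1T1 50 nM; forked duplex (20 bp + 30-nt ss tails) 200 nM, ATP 2 mM final; pH 8.0, 2 mM MgCl2, 2.5 ug/ml poly(dI-dC); 15 min compound preincubation; discontinuous kinetic read over 2 h at RT.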

[2] = Cytometric Cell-Based qHTS for Inhibitors of the mTORC1 Signaling Pathway in MEF (Tsc2-/-, p53-/-) Cells (AID 2660);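 further: Tsc2 and p53 null MEFs carrying empty vector with compound for 24 h; percent of cells above a phospho-rpS6 to PI ratio cutoff in each well; series mostly up to about 38 µM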
How it was run: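 Cells are plated, treated with compound for 24 hrs at 37 degree Celsius, then fixed, blocked and immunostained for phospho-rpS6 Ser235/236. Propidium iodide counterstain follows. Per-well % positive cells is derived from the PI-normalized phospho-S6 signal.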

[3] = High Content Imaging Cell-Based qHTS for Inhibitors of the mTORC1 Signaling Pathway in MEF (Tsc2-/-, p53-/-) Cells (AID 2666);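 further: percent of cells scored positive for phospho-rpS6 Ser235/236 immunostaining by imaging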; further: potency means the concentration at half of the fitted maximal effect
How it was run: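 MEF Tsc2-/- p53-/- (empty vector), DMEM/10% FBS; cpd 24 h 37 °C; PFA fix, Alexa-488 p-rpS6 S235/236 Ab, Hoechst; imaged; rapamycin-defined inhibition; % positive cells/well.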

[4] = High Content Imaging Cell-Based qHTS for Inhibitors of the mTORC1 Signaling Pathway in MEF Cells (AID 2667);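 further: Tsc2-/- p53-/- MEFs stably re-expressing wild-type Tsc2 exposed 24 h; series mostly up to about 38 µM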
How it was run: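 Read-out is the share of phospho-rpS6-positive cells per well, from Hoechst-normalized Alexa-488 Ser235/236 staining imaged on IN Cell. Cells: WT Tsc2-expressing Tsc2-/-, p53-/- MEFs exposed to compound for 24 hrs.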

[5] = Cytometry Cell-Based qHTS for Inhibitors of the mTORC1 Signaling Pathway in MEF cells (AID 2668); further: potency means the concentration at half of the fitted maximal effect
How it was run: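 Tsc2-/-, p53-/- MEFs re-expressing WT Tsc2; cpd 24 hrs, 37 degree Celsius; PFA fix, Alexa-488 p-rpS6 (Ser235/236) Ab 2 hrs RT, PI counterstain; Acumen 488nm scan; p-S6/PI ratio → % positive cells; PI count = viability.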

[6] = Validation screen for small molecules that induce DNA re-replication in MCF 10A normal breast cells (AID 463097); further: nearly all actives have a fitted effect of over 60% in size; further: potency means the concentration at half of the fitted maximal effect
How it was run: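 Image-based qHTS: normal breast cells are incubated with compound for 48 hr, stained with Hoechst, and scanned for total nuclear fluorescence. Compounds raising the fraction of nuclei with elevated DNA content count as re-replication inducers.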

[7] = molecular target: Ubiquitin carboxyl-terminal hydrolase 2 (Homo sapiens) (UniProt O75604); assay: qHTS Validation Assay for Inhibitors of Ubiquitin-specific Protease USP2a Using CHOP2 as the Reporter (AID 463106)
How it was run: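 Fluorescence read-out at Ex 485nm/Em 531nm after 60min RT, following addition of 25nM Ub-CHOP2 plus 25nM reporter substrate to USP2 core (10nM) pretreated 30min with compound. Data normalized to NEM full inhibition; concentration-response curves fitted.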

[8] = qHTS Assay for Identification of Small Molecule Inducers of Hypoxia Response (AID 2120; active means well fitted curve in the direction sought with a large enough effect in the signal ratio, with a control signal flat, not every such curve was filed as active; the % refers to the signal ratio)
How it was run: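 Reporter induction read as the CCF4 blue/green (460nm/530nm) emission ratio after 2.5 h dye loading at room temperature. ME-180 HRE-beta-lactamase cells received titrated compounds for 17 h at 37 degrees Celsius; AC50 values derived.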

[9] = molecular target: Ferritin light chain (Equus caballus) (UniProt P02791); assay: qHTS Validation Assay for Identification of Novel General Anesthetics (AID 2323); further: series mostly up to about 77 µM
How it was run: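 Fluorescence at 535 nm (excitation 380 nm) reported loss of 1-AMA binding to horse-spleen apoferritin (10 uM) in PBS with 50% saturated 1-aminoanthracene, after 10 min room-temperature incubation with compound; values from Hill fits of normalized response.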

[10] = molecular target: RecQ-like DNA helicase BLM (Homo sapiens) (UniProt P54132); assay: qHTS Validation Assay for Inhibitors of Bloom's syndrome helicase (BLM) (AID 2364); further: potency means the concentration at half of the fitted maximal effect
How it was run: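 50 nM BLM preincubated 15 min at room temperature with compound in pH 8.0 Tris buffer containing 2.5 ug/ml poly(dI-dC); started with 200 nM TAMRA/BHQ-2 forked duplex and 2 mM ATP (final). Unwinding read as TAMRA fluorescence increase, two reads 2 h apart.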

Measured: Potency

Sequence of Ubiquitin carboxyl-terminal hydrolase 2 (Homo sapiens) (O75604 whole entry, looked up): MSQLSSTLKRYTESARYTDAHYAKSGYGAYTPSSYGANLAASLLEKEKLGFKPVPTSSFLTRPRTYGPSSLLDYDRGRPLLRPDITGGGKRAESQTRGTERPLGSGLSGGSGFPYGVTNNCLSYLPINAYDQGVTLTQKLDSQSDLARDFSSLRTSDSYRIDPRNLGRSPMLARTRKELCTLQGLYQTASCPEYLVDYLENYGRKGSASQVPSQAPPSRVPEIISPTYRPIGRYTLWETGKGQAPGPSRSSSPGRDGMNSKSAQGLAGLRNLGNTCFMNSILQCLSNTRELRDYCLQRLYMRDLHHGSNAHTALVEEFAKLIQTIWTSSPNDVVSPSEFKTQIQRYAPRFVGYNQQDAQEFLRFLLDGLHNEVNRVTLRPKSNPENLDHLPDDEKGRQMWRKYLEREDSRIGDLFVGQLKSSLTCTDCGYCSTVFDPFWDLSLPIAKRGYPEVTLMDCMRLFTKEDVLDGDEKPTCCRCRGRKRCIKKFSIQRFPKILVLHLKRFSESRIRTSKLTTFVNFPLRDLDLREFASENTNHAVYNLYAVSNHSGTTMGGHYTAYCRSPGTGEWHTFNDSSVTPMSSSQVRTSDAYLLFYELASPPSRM
Sequence of ATP-dependent DNA helicase Q1 (Homo sapiens) (P46063 whole entry, looked up): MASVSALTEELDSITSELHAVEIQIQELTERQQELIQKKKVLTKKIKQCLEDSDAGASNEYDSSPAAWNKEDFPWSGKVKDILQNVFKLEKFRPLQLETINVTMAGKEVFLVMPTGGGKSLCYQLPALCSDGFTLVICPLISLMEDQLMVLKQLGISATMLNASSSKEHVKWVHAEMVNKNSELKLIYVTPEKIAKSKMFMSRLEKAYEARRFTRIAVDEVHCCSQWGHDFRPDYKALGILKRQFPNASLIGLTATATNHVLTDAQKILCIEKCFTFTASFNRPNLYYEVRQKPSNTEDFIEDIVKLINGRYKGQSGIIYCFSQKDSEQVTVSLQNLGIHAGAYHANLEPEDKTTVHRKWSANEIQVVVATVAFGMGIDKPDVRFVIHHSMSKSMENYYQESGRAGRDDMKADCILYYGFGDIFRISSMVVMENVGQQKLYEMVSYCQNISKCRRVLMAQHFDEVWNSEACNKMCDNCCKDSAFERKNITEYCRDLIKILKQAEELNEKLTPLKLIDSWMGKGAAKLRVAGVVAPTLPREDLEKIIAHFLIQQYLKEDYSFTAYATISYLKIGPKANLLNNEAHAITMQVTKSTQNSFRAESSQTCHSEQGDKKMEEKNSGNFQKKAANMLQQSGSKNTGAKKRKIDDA
Sequence of Ferritin light chain (Equus caballus) (P02791 2-175 limits assumed): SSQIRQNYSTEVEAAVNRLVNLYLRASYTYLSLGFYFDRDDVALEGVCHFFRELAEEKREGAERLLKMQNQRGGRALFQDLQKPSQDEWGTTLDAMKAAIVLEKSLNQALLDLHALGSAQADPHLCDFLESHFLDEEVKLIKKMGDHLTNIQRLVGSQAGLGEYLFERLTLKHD
Sequence of RecQ-like DNA helicase BLM (Homo sapiens) (P54132 whole entry, looked up): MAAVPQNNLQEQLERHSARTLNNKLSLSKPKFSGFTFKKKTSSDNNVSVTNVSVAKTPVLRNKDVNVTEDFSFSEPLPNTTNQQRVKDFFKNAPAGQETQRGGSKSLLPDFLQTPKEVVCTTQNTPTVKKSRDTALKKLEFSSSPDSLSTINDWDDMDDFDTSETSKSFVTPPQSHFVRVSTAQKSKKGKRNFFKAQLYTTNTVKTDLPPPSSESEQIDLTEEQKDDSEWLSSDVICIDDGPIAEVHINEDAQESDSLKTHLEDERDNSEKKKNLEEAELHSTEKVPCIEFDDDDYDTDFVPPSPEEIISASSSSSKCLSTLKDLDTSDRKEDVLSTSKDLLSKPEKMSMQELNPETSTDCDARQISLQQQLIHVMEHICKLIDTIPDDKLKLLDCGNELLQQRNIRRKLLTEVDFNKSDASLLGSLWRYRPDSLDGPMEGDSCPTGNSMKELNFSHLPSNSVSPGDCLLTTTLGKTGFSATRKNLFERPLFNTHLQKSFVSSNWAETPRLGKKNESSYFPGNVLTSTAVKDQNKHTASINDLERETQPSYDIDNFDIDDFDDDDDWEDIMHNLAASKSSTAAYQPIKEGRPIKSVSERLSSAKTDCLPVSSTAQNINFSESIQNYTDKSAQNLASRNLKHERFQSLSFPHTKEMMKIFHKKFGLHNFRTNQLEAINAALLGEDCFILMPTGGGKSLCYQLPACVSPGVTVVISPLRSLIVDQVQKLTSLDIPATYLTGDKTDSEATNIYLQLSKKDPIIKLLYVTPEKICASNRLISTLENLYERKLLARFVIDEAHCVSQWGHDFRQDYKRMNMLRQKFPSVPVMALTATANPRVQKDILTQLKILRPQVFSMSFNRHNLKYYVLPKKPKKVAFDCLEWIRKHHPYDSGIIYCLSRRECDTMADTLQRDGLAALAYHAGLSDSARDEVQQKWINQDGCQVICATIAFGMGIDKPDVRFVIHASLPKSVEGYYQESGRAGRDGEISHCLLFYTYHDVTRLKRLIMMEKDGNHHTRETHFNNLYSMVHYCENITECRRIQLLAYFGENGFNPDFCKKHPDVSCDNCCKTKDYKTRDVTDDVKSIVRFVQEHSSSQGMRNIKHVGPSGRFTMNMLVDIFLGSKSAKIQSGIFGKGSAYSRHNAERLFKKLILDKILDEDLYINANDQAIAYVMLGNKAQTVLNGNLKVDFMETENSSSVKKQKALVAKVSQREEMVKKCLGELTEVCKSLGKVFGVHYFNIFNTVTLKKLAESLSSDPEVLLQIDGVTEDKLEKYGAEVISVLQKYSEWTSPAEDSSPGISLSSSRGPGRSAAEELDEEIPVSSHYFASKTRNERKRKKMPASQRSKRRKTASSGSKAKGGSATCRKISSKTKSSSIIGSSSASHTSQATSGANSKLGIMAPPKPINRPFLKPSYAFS

Clc1ccc(Cn2c(CN3CCCC3)nc3ccccc32)cc1
not listed: [8] | [9] | [10]
inactive: all other assays above

O=C(O)Cc1cccc2ccccc12
inactive: [8]

COC(=O)[C@@H]1[C@H]2C[C@H]3c4[nH]c5ccccc5c4CCN3C[C@@H]2CC[C@@H]1O
not listed: [5] | [8]
inactive: all other assays above

CCN(CC)CCOC(=O)c1ccc(N)cc1
not listed: [8] | [10]
inactive: all other assays above

CC(=O)O[C@]1(C(C)=O)CC[C@H]2[C@@H]3C=C(Cl)C4=CC(=O)[C@@H]5C[C@@H]5[C@]4(C)[C@H]3CC[C@@]21C
inactive: [2] | [3] | [4] | [5] | [7]

COc1ccccc1N1CCN(CCCNc2cc(=O)n(C)c(=O)n2C)CC1
not listed: [8] | [10]
inactive: all other assays above

CC(=O)N[C@@H](CS)C(=O)O
not listed: [1] | [8] | [10]
inactive: all other assays above

CC(C)OC(=O)C(C)(C)Oc1ccc(C(=O)c2ccc(Cl)cc2)cc1
inactive: [1] | [2] | [3] | [4] | [6] | [7]

NC(N)=Nc1nc(CSCC/C(N)=N/S(N)(=O)=O)cs1
not listed: [8] | [10]
inactive: all other assays above

CCCCCN(C)CCC(O)(P(=O)(O)O)P(=O)(O)O
inactive: [2] | [3] | [4] | [5] | [7]

CCN(CC)C(=O)c1ccc(O)c(OC)c1
not listed: [8] | [10]
inactive: all other assays above

CCCCC1C(=O)N(c2ccccc2)N(c2ccccc2)C1=O
not listed: [9] | [10]
inactive: all other assays above

CC1(C)CCC2=C(O1)c1ccccc1C(=O)C2=O
inactive: [1] | [3] | [4] | [7]
active: [10] 25.1 µM

O=c1c(-c2ccc(O)cc2)coc2cc(O)ccc12
not listed: [8] | [10]
inactive: all other assays above

C[N+](C)(C)CC(=O)O
inactive: [2] | [3] | [4] | [5] | [7]

O=C1NCC2(CCN(CCc3ccccc3)CC2)O1
not listed: [8] | [10]
inactive: all other assays above

O=C(NCCN1CCOCC1)c1ccc(Cl)cc1
inactive: [2] | [3] | [4] | [5] | [7]

O=C(O)c1cc(O)c2c(c1)C(=O)c1cccc(O)c1C2=O
inactive: [8]

COc1cccc(-c2cc(=O)c3ccccc3o2)c1N
not listed: [6] | [8] | [10]
inactive: all other assays above

CC(C)NCC(O)COc1cccc2[nH]ccc12 (stereo not given)
not listed: [8] | [10]
inactive: all other assays above

CC(=O)CCCCn1c(=O)c2c(ncn2C)n(C)c1=O
not listed: [8]
inactive: all other assays above

C[N+](C)(C)CCCCCC[N+](C)(C)C
not listed: [8]
inactive: all other assays above

COc1ccc(Cc2nccc3cc(OC)c(OC)cc23)cc1OC
inactive: [2] | [3] | [4] | [5] | [7]

O=c1cc(-c2ccc(O)cc2)oc2cc(O)cc(O)c12
not listed: [6] | [8] | [9]
inactive: all other assays above

Clc1ccc(C(c2ccc(Cl)cc2)n2cc[n+](CC(OCc3ccc(Cl)cc3Cl)c3ccc(Cl)cc3Cl)c2)cc1 (stereo not given)
inactive: [3]

CCN(CC)CCNC(=O)c1ccc(N)cc1
not listed: [7] | [8] | [10]
inactive: all other assays above

CC(C)(C)c1ccc(C(O)CCCN2CCC(C(O)(c3ccccc3)c3ccccc3)CC2)cc1 (stereo not given)
active: [3] 18.5 µM | [5] 7.36 µM | [6] 11.2 µM
inactive: [1] | [7]

NCCS
not listed: [8] | [10]
inactive: all other assays above

CC1=C(/C=C/C(C)=C/C=C/C(C)=C/C(=O)Nc2ccc(O)cc2)C(C)(C)CCC1
active: [5] 18.5 µM
inactive: [1] | [7]

Cc1cccc(C)c1OCC(C)N (stereo not given)
not listed: [8] | [9]
inactive: all other assays above

CN(C)CCC(c1ccccc1)c1ccccn1 (stereo not given)
not listed: [8]
inactive: all other assays above

O=C(O)CCc1nc(-c2ccccc2)c(-c2ccccc2)o1
not listed: [8]
inactive: all other assays above

CCCNC(=O)NS(=O)(=O)c1ccc(Cl)cc1
inactive: all assays above

O=c1[nH]cnc2c1ncn2[C@H]1CC[C@@H](CO)O1
inactive: [8]

CCN1CCC[C@H]1CNC(=O)c1cc(S(N)(=O)=O)ccc1OC
not listed: [8] | [10]
inactive: all other assays above

CCn1cc(C(=O)O)c(=O)c2ccc(C)nc21
inactive: [2] | [3] | [4] | [5] | [7]

O=C1NC(=O)C(c2ccccc2)(c2ccccc2)N1
not listed: [8] | [10]
inactive: all other assays above

CC(=O)c1ccc(S(=O)(=O)NC(=O)NC2CCCCC2)cc1
not listed: [8] | [10]
inactive: all other assays above

CC/C(=C(\c1ccccc1)c1ccc(OCCN(C)C)cc1)c1ccccc1
inactive: [9] | [1] | [7]
active: [6] 17.8 µM
